Data as given in PubChem BioAssay (Tox21).
Records with an inconclusive call do not appear. Activity calls are given as the source filed them. Unless noted, calls follow the shape of the dose curve; as a rule, active = well fitted curve in the direction sought with a large enough effect in the repeat runs; inconclusive = weak or mixed curves; inactive = no such curve, though single readings can be large; an effect the other way counts as inactive or inconclusive.

Key:
[1] = target: Retinoic acid receptor RXR-alpha (Homo sapiens) (UniProt P19793); test: qHTS assay to identify small molecule agonists of the RXR signaling pathway (AID 1159527; calls by dose curve; also: nearly all actives have a fitted effect of over 35% in size)
In short: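 Agonist-mode beta-lactamase reporter assay: HEK 293T RXR-alpha-UAS-bla cells treated 16 hr at 37 C with compounds, 9-cis retinoic acid as positive control. LiveBLAzer FRET substrate, 405 nm excitation, 460/530 nm emission.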

[2] = qHTS assay to identify small molecule agonists of the RXR signaling pathway - cell viability counter screen (AID 1159529); also: series mostly up to about 77 µM; nearly all actives have a fitted effect of over 50% in size
In short: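 CellTiter-Glo luminescence gave viability in the wells also read for beta-lactamase. Cells (RXR-alpha-UAS-bla HEK 293T, 2% charcoal-stripped FBS medium) had 5 hr plating, then 16 hr compound exposure at 37 C; tetraoctyl ammonium bromide served as positive control.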

[3] = qHTS assay to identify small molecule antagonists of the retinoid acid receptor (RAR) signaling pathway - cell viability counter screen (AID 1159551); also: nearly all actives have a fitted effect of over 35% in size
In short: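 Luminescent ATP quantitation (CellTiter-Glo) gave cell viability in C3RL4 cells exposed to test chemicals for 6 h at 37 C alongside 1 uM final retinol.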

[4] = qHTS assay to identify small molecule antagonists of the retinoic acid receptor (RAR) signaling pathway (AID 1159552; also: nearly all actives have a fitted effect of over 50% in size)
In short: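 Luminescent RARE reporter read-out in C3RL4 cells: 6 hr co-treatment at 37 C of test compounds with retinol at 1 uM final. Cells plated overnight beforehand; luciferase reagent incubated 30 min at room temperature before reading.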

[5] = qHTS assay to identify small molecule agonists of the retinoic acid receptor (RAR) signaling pathway (AID 1159553)
In short: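 Luminescence from a RARE-driven luciferase reporter in C3RL4 cells served as the read-out, measured after 30 min with detection reagent at room temperature. Compounds in DMSO were applied for 6 hr at 37 C following overnight seeding.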

[6] = qHTS assay to identify small molecule antagonists of the estrogen related receptor (ERR) signaling pathway - cell viability counter screen (AID 1224818);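 also: series mostly up to about 46 µM; viability measured after 17.5 h of compound exposure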
In short: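 Multiplexed counter screen to separate cytotoxic compounds from true ERR modulators. ERR cells received DMSO-dissolved compounds after a 6 h pre-incubation, were exposed 17.5 h at 37 C, then assayed with CellTiter-Fluor fluorescence.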

[7] = qHTS assay to identify small molecule antagonists of the estrogen related receptor signaling pathway with the pleiotropic PPARgamma coactivator (PGC) cell viability counter screen (AID 1224822; also: series mostly up to about 46 µM)
In short: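 Cells: PGC/ERR, 2,000/well, 1536-well format. Pre-incubation 6 h, 37 C/5% CO2. Compound exposure 17.5 h, 37 C. Detection: CellTiter-Fluor, 30 min, fluorescence.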

[8] = qHTS assay to identify small molecule antagonists of the estrogen related receptor (ERR) signaling pathway from Tox21 library - cell viability counter screen (AID 1224834); also: nearly all actives have a fitted effect of over 30% in size
In short: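 Fluorescence from CellTiter-Fluor gives the viability read-out, taken 30 min after reagent addition. Before that, ERR cells seeded 6 h earlier were incubated with compounds for 17.5 h at 37 C.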

[9] = qHTS assay to identify small molecule agonists of the constitutive androstane receptor (CAR) signaling pathway - cell viability counter screen (AID 1224836); also: series mostly up to about 92 µM; nearly all actives have a fitted effect of over 45% in size
In short: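 Cell viability multiplexed with the CAR agonist screen: CellTiter-Fluor fluorescence after 23 hr at 37 C. HepG2-CYP2B6-hCAR cells got compounds at 15 concentrations with PK11195 at 0.75 uM final.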

[10] = qHTS assay to identify small molecule antagonists of the constitutive androstane receptor (CAR) signaling pathway - cell viability counter screen (AID 1224837); also: series mostly up to about 92 µM; nearly all actives have a fitted effect of over 45% in size
In short: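 HepG2-CYP2B6-hCAR cells, 2500/well, 4 hr pre-incubation; compound titration, 15 conc.; CITCO 50 nM final; 23 hr, 37 C/5% CO2; CellTiter-Fluor, fluorescence intensity.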

[11] = target: Nuclear receptor subfamily 1 group I member 3 (Homo sapiens) (UniProt Q14994); test: qHTS assay to identify small molecule antagonists of the constitutive androstane receptor (CAR) signaling pathway (AID 1224838);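 also: HepG2 cells stably expressing hCAR with CYP2B6 luciferase reporter stimulated by CITCO; nearly all actives have a fitted effect of over 40% in size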
In short: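 HepG2-CYP2B6-hCAR cells; 4 h pre-incubation; cpd (15 conc) + CITCO 50 nM final; 24 h, 37 C/5% CO2; ONE-Glo, luminescence.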

[12] = target: Nuclear receptor subfamily 1 group I member 3 (Homo sapiens) (UniProt Q14994); test: qHTS assay to identify small molecule agonists of the constitutive androstane receptor (CAR) signaling pathway (AID 1224839);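 also: HepG2 cells stably carrying human CAR and a CYP2B6 luciferase reporter; series mostly up to about 92 µM; nearly all actives have a fitted effect of over 15% in size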
In short: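 Luminescent ONE-Glo read-out after 24 hr, 37 C exposure of double-stable HepG2-CYP2B6-hCAR reporter cells to a 15-point compound series, in the presence of 0.75 uM PK11195 (final).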

[13] = qHTS assay to identify small molecule antagonists of the estrogen related receptor signaling pathway with the pleiotropic PPARgamma coactivator (PGC) from Tox21 10K library - cell viability counter screen (AID 1224840; active = well fitted cell-killing curve with a large enough effect in the repeat runs, not every such curve was filed as active; also: nearly all actives have a fitted effect of over 40% in size)
In short: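 PGC/ERR cells, 2,000/well; 6 h pre-incubation 37 C/5% CO2; cpd in DMSO via pin tool; 17.5 h 37 C; CellTiter-Fluor, 30 min; fluorescence.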

[14] = target: Luciferin 4-monooxygenase (Photinus pyralis) (UniProt P08659); test: qHTS assay to identify small molecule inhibitors of firefly luciferase (AID 1224835); also: series mostly up to about 120 µM; nearly all actives have a fitted effect of over 25% in size
In short: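 Biochemical qHTS: compounds run as interplate titrations against purified firefly enzyme, with D-luciferin and ATP each at its KM concentration. Light output recorded by CCD imaging.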

[15] = qHTS assay to identify small molecule agonists of the estrogen related receptor signaling pathway with the pleiotropic PPARgamma coactivator (PGC) from Tox21 10K library (AID 1224842); also: nearly all actives have a fitted effect of over 15% in size
In short: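 PGC/ERR reporter cell line, 2,000 cells per well, incubated 6 h at 37 C before 23 nL compound in DMSO was added. After 18 h at 37 C, One-Glo luminescence read following 30 min at room temperature.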

[16] = qHTS assay to identify small molecule antagonists of the estrogen related receptor signaling pathway with the pleiotropic PPARgamma coactivator (PGC) from Tox21 10K library (AID 1224841; call rule not given here; also: series mostly up to about 92 µM; actives are mostly falling curves and most rising ones were filed inactive; nearly all actives have a fitted effect of over 50% in size)
In short: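 PGC/ERR cell line, 2,000 cells/well; 6 h pre-incubation 37 C/5% CO2; compounds (DMSO) pinned in; 18 h, 37 C; One-Glo, 30 min RT; luminescence.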

Measured: Potency

Retinoic acid receptor RXR-alpha (Homo sapiens), sequence (P19793 whole entry, looked up): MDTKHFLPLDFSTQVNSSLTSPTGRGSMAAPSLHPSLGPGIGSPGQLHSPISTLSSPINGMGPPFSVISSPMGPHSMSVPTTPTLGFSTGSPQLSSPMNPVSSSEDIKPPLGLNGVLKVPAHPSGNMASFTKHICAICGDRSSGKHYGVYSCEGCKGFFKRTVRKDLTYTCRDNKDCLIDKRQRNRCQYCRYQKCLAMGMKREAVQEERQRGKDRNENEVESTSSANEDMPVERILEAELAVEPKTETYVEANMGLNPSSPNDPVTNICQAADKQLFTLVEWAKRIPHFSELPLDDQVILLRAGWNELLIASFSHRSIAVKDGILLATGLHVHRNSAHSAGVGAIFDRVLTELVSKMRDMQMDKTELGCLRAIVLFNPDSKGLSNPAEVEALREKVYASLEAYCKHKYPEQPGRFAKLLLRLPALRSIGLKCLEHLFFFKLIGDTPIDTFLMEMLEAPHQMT
Nuclear receptor subfamily 1 group I member 3 (Homo sapiens), sequence (Q14994 whole entry, looked up): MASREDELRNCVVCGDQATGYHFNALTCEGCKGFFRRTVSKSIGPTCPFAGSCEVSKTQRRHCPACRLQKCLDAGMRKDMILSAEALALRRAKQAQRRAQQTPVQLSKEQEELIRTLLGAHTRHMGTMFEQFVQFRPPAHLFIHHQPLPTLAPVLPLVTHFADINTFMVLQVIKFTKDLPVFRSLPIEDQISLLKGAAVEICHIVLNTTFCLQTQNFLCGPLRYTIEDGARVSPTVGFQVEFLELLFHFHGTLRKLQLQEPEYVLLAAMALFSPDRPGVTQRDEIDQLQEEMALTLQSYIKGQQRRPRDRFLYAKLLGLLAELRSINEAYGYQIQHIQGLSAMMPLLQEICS
Luciferin 4-monooxygenase (Photinus pyralis), sequence (P08659 whole entry, looked up): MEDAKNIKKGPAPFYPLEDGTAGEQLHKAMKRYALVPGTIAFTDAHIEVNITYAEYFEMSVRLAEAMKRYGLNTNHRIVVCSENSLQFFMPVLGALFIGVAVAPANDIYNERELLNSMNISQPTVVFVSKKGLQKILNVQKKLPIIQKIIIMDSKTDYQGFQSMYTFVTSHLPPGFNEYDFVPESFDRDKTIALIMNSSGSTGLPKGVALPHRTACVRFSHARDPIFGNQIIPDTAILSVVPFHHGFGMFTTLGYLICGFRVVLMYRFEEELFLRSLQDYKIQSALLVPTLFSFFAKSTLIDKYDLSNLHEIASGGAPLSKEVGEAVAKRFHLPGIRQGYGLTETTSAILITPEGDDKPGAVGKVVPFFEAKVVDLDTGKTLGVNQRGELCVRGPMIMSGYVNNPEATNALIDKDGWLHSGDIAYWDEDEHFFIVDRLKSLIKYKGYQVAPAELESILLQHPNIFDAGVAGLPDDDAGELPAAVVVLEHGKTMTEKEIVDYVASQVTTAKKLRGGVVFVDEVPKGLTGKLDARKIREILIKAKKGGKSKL

CCN(Cc1ccncc1)C(=O)C(CO)c1ccccc1 (centres undefined)
inactive: [1] | [2] | [3] | [4] | [5] | [6] | [7] | [8] | [9] | [10] | [11] | [12] | [13]

NS(=O)(=O)c1ccccc1Cl
inactive: [1] | [2] | [3] | [4] | [5] | [8] | [14] | [9] | [10] | [11] | [12] | [13] | [15]

NC(=O)c1ccc(N)cc1
inactive: [1] | [2] | [3] | [4] | [5] | [8] | [14] | [9] | [10] | [11] | [13] | [16] | [15]

CCCCCCCCCCCCCCCCC
inactive: [1] | [2] | [3] | [4] | [5] | [8] | [14] | [9] | [10] | [11] | [12] | [16] | [15]

CN1CC(=O)NC1=N
inactive: [1] | [2] | [3] | [4] | [5] | [8] | [14] | [9] | [10] | [11] | [12] | [13] | [16] | [15]

O=C(CCCN1CCN(c2ccccn2)CC1)c1ccc(F)cc1
inactive: [1] | [2] | [3] | [4] | [5] | [8] | [14] | [9] | [10] | [11] | [12] | [16] | [15]

O=C(c1ccccc1)C1CCCCC1
inactive: [1] | [2] | [3] | [4] | [5] | [8] | [14] | [9] | [10] | [11] | [12] | [13] | [15]

CC1=CC(C)C(C=O)CC1 (centres undefined)
inactive: [1] | [2] | [3] | [4] | [5] | [8] | [14] | [9] | [10] | [11] | [12] | [13] | [15]

Cc1ccc(C#N)cc1
inactive: [1] | [2] | [3] | [4] | [5] | [8] | [14] | [9] | [10] | [11] | [12] | [13] | [16] | [15]

CC(C)CCCC(C)N (centres undefined)
inactive: [1] | [2] | [3] | [4] | [5] | [8] | [14] | [9] | [10] | [11] | [12] | [13] | [16] | [15]

FC(F)OC(Cl)C(F)(F)F (centres undefined)
inactive: [1] | [2] | [3] | [4] | [5] | [8] | [14] | [9] | [10] | [11] | [12] | [13] | [15]

NC(CSCC(=O)O)C(=O)O (centres undefined)
inactive: [1] | [2] | [3] | [4] | [5] | [8] | [14] | [9] | [10] | [11] | [12] | [16] | [15]
